Assay outcomes: PubChem BioAssay, National Center for Advancing Translational Sciences (NCATS)
Shown are actives, neighbours in structure and some others; about 15% of the full set was active somewhere.
HCMV antiviral: human cytomegalovirus inhibition. activity change, negative = inhibition, % at 57.5 µM. HFF cells, HCMV-luciferase reporter, 72 h; stronger effect = lower value. 410,000 tested, 4.5% active; in the data active means activity change below about -60%; inconclusive means no clear call, values can overlap the other calls; inactive means above about -39%; further: on the % scale 0 is the no-effect control and ±100 the full control effect
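HFF cells seeded 16 h at 37C, treated with compounds, infected with luciferase-reporter HCMV at MOI 1 PFU/cell; luciferase read at 72 h post infection, normalized to buffer-only and Salinomycin controls.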
Pf growth 96h: P. falciparum growth inhibition at 96 hours. AID 504834. Potency, µM (top dose mostly 28.7 µM), for the others: top-dose activity change, negative = inhibition, hits mostly inhibitors. 320,000 tested, 6.9% active. P. falciparum luciferase reporter growth, 96 h; further: potency means the concentration at half of the fitted maximal effect; on the % scale 0 is the no-effect control and ±100 the full control effect
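Plates of compound plus infected erythrocytes (2% hematocrit, 0.05% parasitemia final) incubate 96 hours, 37 C, 5% CO2. Detection reagent added; reduced luminescence from the parasites' luciferase reporter flags inhibition.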
HCV inhibitor: inhibitors of hepatitis C virus infection; Potency, µM (highest dose often 41.8 µM), for inactives: top-dose activity change, negative = inhibition, actives largely listed as inhibitors; Huh7.5.1 HCVcc-Cre infection, luciferase reporter, 44 h; AID 651820; 340,000 tested, 3.4% active; further: potency means the concentration at half of the fitted maximal effect; on the % scale 0 is the no-effect control and ±100 the full control effect
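A cell-based infection assay in which seeded cells (1,000 per well) receive test compound after 4 h, are inoculated with HCVcc-Cre at approximately 0.5 moi, and are incubated 44 h before luminescence detection.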
Pf growth 48h: inhibits P. falciparum growth in the first generation, 48 h. P. falciparum luciferase growth in erythrocytes, 48 h. Potency, µM (top dose mostly 28.7 µM), inactives show top-dose activity change, negative = inhibition, usual class: inhibitors. 310,000 tested, 5.9% active; further: potency means the concentration at half of the fitted maximal effect; on the % scale 0 is the no-effect control and ±100 the full control effect
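Luciferase-expressing P. falciparum in infected erythrocytes (2% hematocrit, 0.1% parasitemia final) in RPMI 1640/0.5% Albumax were exposed to compound for 48 hours at 37 C, 5% CO2; growth read as luminescence.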
SARS PLpro yeast: blocks SARS-CoV papain-like protease in a yeast assay; S. cerevisiae expressing SARS-CoV PLpro, growth rescue; Potency, µM (doses to about 32.9 µM), without a hit: top-dose activity, positive = growth rescue, usual class: activators; 330,000 tested, 0.19% active; AID 485353; calls by dose curve; further: potency means the concentration at half of the fitted maximal effect; 0% is about no effect; nearly all actives have a fitted effect of over 55% in size
Sm TGR block: S. mansoni TGR enzyme inhibition; Potency, µM (series often up to 114 µM), for the others: top-dose activity change, negative = inhibition, most hits filed as inhibitors; Q962Y6; 360,000 tested, 3% active; purified TGR, DTNB reduction, TNB absorbance 405 nm; AID 485364; further: potency means the concentration at half of the fitted maximal effect; on the % scale 0 is the no-effect control and ±100 the full control effect; nearly all actives have a fitted effect of over 60% in size
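TGR 20 nM + NADPH 100 uM (dispensed conc.), cpd preinc 15 min RT; start with NADPH (500 uM addition) then DTNB (15 mM addition). Kinetic TNB absorbance, 405 nm filter. Four-parameter Hill fit across titration.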
An asterisk follows results filed as active; u = inconclusive; x = not tested or not shown; [ ] = another dose, or the depositor's remark. Unless noted, the call rests on the fitted dose curve; in most records, active means well fitted curve in the direction sought with a large enough effect; inconclusive means small, poorly fitted or top-dose-only effect, or another doubt; inactive means no such curve, though single readings can be large; an effect the other way counts as inactive or inconclusive.

SMILES | HCMV antiviral | Pf growth 96h | HCV inhibitor | Pf growth 48h | SARS PLpro yeast | Sm TGR block
COc1ccc(F)cc1CN1CCN(c2ncnc3scc(-c4ccccc4)c23)CC1 | -75* | u | u | 60% | 0% | 4%
CCOc1ccc(C(C)=O)cc1COC(=O)C1=COCCO1 | 10 | u | 10µM* | u | 3% | 28µM*
COc1ccc(C(=O)Nc2cc3cc(Cl)ccc3oc2=O)cc1OC | -24 | x | x | x | x | 0%
CC(/C=C1\SC(=S)N(NC(=O)c2ccc(C)cc2)C1=O)=C\c1ccccc1 | x | 8% | u | 20% | -4% | -3%
CC(=O)c1c(C)[nH]c(C(=O)NCc2cccc(Cl)c2)c1C | -1 | 4% | 11µM* | -5% | -5% | -13%
COc1ccc(-c2coc3c(CN4CCCCC4)c(O)c(CN4CCCCC4)c(O)c3c2=O)cc1 | x | 88% | -24% | 5.9µM* | 0% | -30%
CCn1cc([N+](=O)[O-])c(C(=O)N2N=C(c3ccc(Cl)c(Cl)c3)CC2c2ccccc2O)n1 (centres undefined) | -12 | u | u | 3.7µM* | 1% | 0%
COc1ccc(Cl)cc1NC(=O)CN(C)C1CCS(=O)(=O)C1 (centres undefined) | 25 | u | u | u | 2% | 50µM*
CCCCC(CC)CO (centres undefined) | -5 | x | -3% | x | 5% | x
CCCCN(CC)CCCNC(=O)c1cc2c(=O)n(CC)c3ccccc3c2s1 | 169 | -2% | 25µM* | -21%[0.00184 µM] | 2% | -32%
C=CC(c1ccccc1)C(C(=O)c1ccccc1)N(C)C (centres undefined) | -21 | u | 13% | 4% | 1% | 1%
CCOC(=O)C1C(c2ccc(O)c(O)c2)NC(=S)NC1(O)C(F)(F)F (centres undefined) | -6 | 12µM* | 2% | 34% | 4% | -8%
CC(C)Oc1ccc(CN2CCC(n3nccc3NC(=O)C3CC3)CC2)cc1 | -70* | u | 8% | 6% | -1% | 40%
O=C(NCCc1cccs1)c1ccc(CS(=O)Cc2ccc(Cl)cc2)o1 (centres undefined) | -24 | u | -19% | 2% | 0% | 45µM*
Cc1c(O)ccc2c(CC(=O)N[C@@H](Cc3ccccc3)C(=O)O)cc(=O)oc12 | 12 | 40% | 15% | 7% | -2% | 0%
C[C@]12C=CC(=O)C=C1CC[C@@H]1[C@@H]2[C@@H](O)C[C@@]2(C)[C@H]1CC[C@]2(O)C(=O)CO | 134 | 5% | -3% | 36% | -1% | -18%
O=C(CN1C(=O)/C(=C\c2cccc(Cl)c2)Sc2ccccc21)NCCCN1CCOCC1 | -11 | u | u | -8% | 1% | -14%
CC(CNC(=O)Cn1ccc2cc(S(=O)(=O)N3CCCCCC3)ccc21)c1ccccc1 (centres undefined) | -29 | x | x | x | x | -4%
O=C1NC(Cc2ccccc2)c2nc3cc(Cl)ccc3c(=O)n2-c2ccccc21 (centres undefined) | 7 | x | 3.5µM* | x | -1% | x
Cc1nn(C)c2ncc(C(=O)c3ccccc3O)cc12 | -30 | -8% | -11% | -3% | 0% | 4%
Cc1ccc(/C=C/C(=O)O)cc1S(=O)(=O)NCCO | -11 | 15% | 7% | 2% | 4% | 45µM*
COC(=O)c1ccc(NC(=O)C2CCN(C(=O)c3cc(OC)c(OC)c(OC)c3)CC2)cc1 | -101* | u | 9% | x | 6% | 3%
COc1cccc(CNC(=O)c2cccc(S(=O)(=O)N3CCN(c4ccc(F)cc4)CC3)c2)c1 | 1 | u | u | u | -4% | -12%
Cc1sc2nc(CN3CCCC3)nc(N3CCN(S(=O)(=O)c4cccc(F)c4)CC3)c2c1C | -38 | 9.3µM* | u | 8.3µM* | 6% | -21%
O=C(CN1C(=O)CCS(=O)(=O)c2ccccc21)Nc1ccc2c(c1)OCCO2 | -22 | 2% | 8% | -12% | 0% | 0%
SMILES | HCMV antiviral | Pf growth 96h | HCV inhibitor | Pf growth 48h | SARS PLpro yeast | Sm TGR block
C[n+]1ccc(C(=O)N/N=C/c2ccco2)cc1 | u | 51% | 5% | 0% | -5% | -3%
Cc1cccc(C)c1OCC(=O)Nc1ccc(N2CCOCC2)cc1 | 13 | 1.5µM* | -27% | u | -1% | 7%
COc1ccc(C(=O)N2CCN(c3ncnc4c(-c5ccccc5)nsc34)CC2)cc1 | -6 | u | -6% | 19% | 5% | -2%
Cc1ccccc1C(=O)Nc1cccc(NC(=O)c2ccc(-c3ccc(Br)cc3)o2)c1 | -96* | u | u | u | -8% | 38%
Cc1ccc(-n2ncc3c(SCc4ccccc4)ncnc32)cc1 | -63* | 164% | 37% | 195% | -5% | -14%
CCN(CC)S(=O)(=O)c1ccc(N2CCOCC2)c(NC(=O)c2nn(C)c(=O)c3ccccc23)c1 | -39 | x | -22% | x | x | x
COc1cc(NC(=O)CSc2nnc(-c3ccncc3)o2)cc(OC)c1OC | 30 | u | -5% | 17% | 5% | 3%
OC[C@@H]1CN(Cc2ccco2)C[C@H](n2cnc3c(NCc4ccncc4)ncnc32)O1 | 7 | x | x | x | x | x
O=C(Nc1nnc(C2CC2)s1)C1Cc2ccccc2CN1C(=O)c1ccco1 (centres undefined) | 14 | u | 11% | -24% | 1% | 13µM*
C#CCOCCOCCOCCNc1nc(N2CCN(C(=O)[C@H]([C@@H](C)CC)n3cc([C@@H](N)CC(C)C)nn3)CC2)nc(N2CCN(C(=O)[C@H](Cc3ccc(O)cc3)n3cc([C@@H](N)CC(C)C)nn3)CC2)n1 | 24 | u | -3% | u | 0% | 0%
COc1ccc(NC(=O)CC(C)S(=O)(=O)c2cc3c(cc2C)NC(=O)CO3)cc1OC (centres undefined) | -5 | x | x | x | x | 1%
Cc1cccc(-c2nc3c(C#N)c[nH]n3c2NC2CCCCC2)c1 | 0 | x | x | x | x | -11%
CC1CC(C)CN(c2ncc3c(n2)CC(c2ccc(Cl)cc2)CC3=O)C1 (centres undefined) | 11 | x | 20% | 18% | 0% | -20%
COCCNC(=O)C1(C)CCCN(C(=O)c2cc(F)cc(F)c2)C1 (centres undefined) | -40 | x | x | x | x | x
CN(C)c1ccc(N=Nc2ccccc2C(=O)OCC(=O)NCC2CCCCC2)cc1 | -61* | 0% | 10% | u | -13% | -16%
O=C(COc1ccc(F)cc1)Nc1nc2c(s1)CCCC2 | 62 | u | -11% | 38% | -2% | 9%
Cc1ccc(NC(=O)[C@@H]2CCCN2C(=O)c2cccs2)cc1S(=O)(=O)N1CCCCC1 | -21 | u | u | u | -1% | -4%
Cc1cc(N2CCN(C)CC2)nc2ccc(NC(=S)NCc3cccs3)cc12 | 3 | -3% | 10µM* | u | -1% | -33%
COc1cccc(C(NC(C)=O)c2nc(-c3cccc(F)c3)cs2)c1 (centres undefined) | -31 | x | x | x | x | x
